CHX counter – counter-screen hit for Shiga toxin inhibitors, cycloheximide; cell reporter, cycloheximide protein synthesis inhibition counterscreen; max response, %; 12% of 300,000 active; in the data active means max response mostly above about 13%, no sharp cut-off; inactive means mostly below about 14%; further: read at 38.3 µM for the half of the compounds with a filed dose; 0% is about no effect
Shiga toxin inh – Shiga toxin inhibition; Vero cells, Shiga toxin protein synthesis inhibition reporter; inhibition, % at 38.7 µM; 9.2% of 290,000 active; AID 2315; in the data active means inhibition mostly above about 28%, no sharp cut-off; inactive means mostly below about 43%; further: 0% is about no effect
Pf growth 48h – P. falciparum growth inhibition at 48 hours (one generation); P. falciparum luciferase growth in erythrocytes, 48 h; 5.9% of 310,000 active; Potency, µM (highest dose often 28.7 µM), inactives show top-dose activity change, negative = inhibition, hits mostly inhibitors; further: potency means the concentration at half of the fitted maximal effect; on the % scale 0 is the no-effect control and ±100 the full control effect
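Firefly luciferase activity from engineered P. falciparum reports growth; inhibitors lower the luminescent signal. Cultures contained 2% hematocrit erythrocytes at 0.1% final parasitemia.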
HCV inhibitor – blocks hepatitis C virus; Huh7.5.1 HCVcc-Cre infection, luciferase reporter, 44 h; AID 651820; 3.4% of 340,000 active; Potency, µM (top dose mostly 41.8 µM), inactives show at the highest dose activity change, negative = inhibition, usual class: inhibitors; further: potency means the concentration at half of the fitted maximal effect; on the % scale 0 is the no-effect control and ±100 the full control effect
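A cell-based infection assay in which seeded cells (1,000 per well) receive test compound after 4 h, are inoculated with HCVcc-Cre at approximately 0.5 moi, and are incubated 44 h before luminescence detection.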
HCMV antiviral – inhibitors of human cytomegalovirus. HFF cells, HCMV-luciferase reporter, 72 h; active compounds read low. 4.5% of 410,000 active. activity change, negative = inhibition, % at 57.5 µM; in the data active means activity change below about -60%; inconclusive means no clear call, values can overlap the other calls; inactive means above about -39%; further: on the % scale 0 is the no-effect control and ±100 the full control effect
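Two compound doses tested in HFFs infected with HCMV-luciferase, MOI 1 PFU/cell, 72 h at 37C. Lysate luminescence read with OneGlo; data normalized against buffer-only and 10uM Salinomycin inhibitor controls.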
Pf growth 96h – P. falciparum growth inhibition at 96 hours. P. falciparum luciferase reporter growth, 96 h. Potency, µM (top dose mostly 28.7 µM), for the others: top-dose activity change, negative = inhibition, hits mostly inhibitors. 6.9% of 320,000 active. AID 504834; further: potency means the concentration at half of the fitted maximal effect; on the % scale 0 is the no-effect control and ±100 the full control effect
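Luminescence readout: decreased luciferase signal marks inhibited growth of reporter-expressing P. falciparum in infected red cells (2% hematocrit, 0.05% parasitemia final), exposed to compound two generations (96 h, 37 C, 5% CO2).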
Numbers without * were called inactive; ? = inconclusive; / = no result given. A selection: hits, their analogues and other compounds. The true share with any hit is near 21%. Unless noted, the call rests on the fitted dose curve; in most records, active means well fitted inhibition curve with a large enough effect; inconclusive means small, poorly fitted or top-dose-only effect, or another doubt; inactive means no such curve, though single readings can be large or run the other way.

SMILES	CHX counter	Shiga toxin inh	Pf growth 48h	HCV inhibitor	HCMV antiviral	Pf growth 96h
CC12CCC(C(=O)N/N=C/c3ccc(O)cc3O)(OC1=O)C2(C)C (stereo not given)	-3.6	0.9	?	-16.1%	42.3	?
CC(=O)Nc1cccc(Oc2ccc(-c3noc(C)n3)cc2)c1	44.1*	79.3*	207.6%	?	78.1	9.4%
CNC(=O)c1ccc(-c2sc3nc(N4CCOCC4)c4c(c3c2N)CCCC4)o1	-5.2	-14.7	11.7µM*	11.2µM*	-11.0	?
O=C(O)C1C(c2ccccc2)C(C(=O)OCc2ccco2)C1c1ccccc1 (stereo not given)	-0.9	-3.2	-7.0%	14.4%	6.1	-6.8%
CCOc1ccc(-c2nc(N)ncc2Oc2cccc(OC)c2)c(O)c1	2.5	-10.3	/	12.6µM*	-10.7	?
Cc1ccc(Cl)cc1NC(=O)COC(=O)C1CCCC1	-1.0	-4.1	22.3%	9.0%	-8.4	2.7%
COc1ccc2c3c(n(C)c2c1)[C@@H](CO)N(S(=O)(=O)c1ccccc1)CC31CCN(C)CC1	/	/	/	/	80.9	/
CC(C)C(NC(=O)c1c(F)cccc1F)C(=O)NC1CC(C)(C)NC(C)(C)C1 (stereo not given)	-3.0	-10.8	8.9%	8.8%	-26.4	10.5%
CCn1c(SCc2ccc(C)cc2)nnc1C1CCN(S(=O)(=O)c2ccc(OC)cc2)CC1	-3.1	-14.4	11.7µM*	?	-5.3	4.15µM*
CCCCNC(=O)c1nn(-c2ccc(C)cc2)c(=O)n(C)c1=O	/	/	/	/	-11.5	/
CCOC(=O)C1=C(C)NC(=O)NC1c1ccc(OCC(=O)N2CCCCC2)cc1 (stereo not given)	-3.5	-12.1	2.2%	5.1%	-2.2	2.7%
O=C1CC(c2ccc(F)cc2)CC2=C1C=Nc1ccccc1N2 (stereo not given)	-4.9	-13.9	?	-19.6%	-31.1	3.0%
Cc1ccc2c(c1)c1c(n2CCc2ccc(C)nc2)CCN(C)C1	/	/	14.7µM*	/	-10.0	2.08µM*
Cc1cc(Cl)c(S(=O)(=O)N2CCN(c3ccc(F)cc3)CC2)cc1OCC(=O)NC1CCCCC1	-3.5	-12.1	/	0.794µM*	-98.3*	6.57µM*
CCOC(=O)c1ccc2nc(NC(C)=O)sc2c1	47.9*	56.4	263.2%	-14.0%	117.7	-1.0%
Cc1cc2nc(Sc3c([N+](=O)[O-])nc(C)n3Cc3ccccc3)[nH]c2cc1C	-1.8	-10.0	10.4µM*	-12.3%	12.1	?
O=C(Nc1cccc([N+](=O)[O-])c1)NN1CCCCCC1	/	/	/	-26.3%	?	/
COc1cccc(/C=C2\SC(=S)N(CCCC(=O)N3CCCCC3)C2=O)c1	-2.7	-7.8	?	12.6µM*	-20.5	?
CCCCn1c(=N)n(CC(=O)c2ccc([N+](=O)[O-])cc2)c2ccccc21	5.6	-5.2	49.3%	/	-103.7*	15.0%
Cc1ccc(-c2c(=O)n(OCc3ccccn3)c3ccccc3[n+]2[O-])cc1	9.4	-11.0	1.3%	/	/	60.7%
Cc1ccc(NC(=O)c2c(C)nn(-c3ccccc3)c2Cl)cc1	35.4*	66.1*	11.1%	-23.2%	24.3	?
Cc1ccc(-n2nnnc2SCC(=O)NCC2(N3CCOCC3)CCCCC2)cc1	/	/	?	29.6%	-14.6	?
Cc1cnccc1CN(C)Cc1nc(Cc2ccccc2Cl)no1	12.0	-15.7	9.28µM*	?	-60.5*	-25.2%
Cc1ccc(SC[C@H](c2ccccc2)N2CCN(CC(C)C)CCC2=O)cc1	18.7	11.2	?	5.7%	19.9	?
CCOc1ccc(S(=O)(=O)N2CCCC(C(=O)NCc3ccncc3)C2)cc1C (stereo not given)	-4.7	-1.9	5.6%	?	-76.0*	-16.4%
SMILES	CHX counter	Shiga toxin inh	Pf growth 48h	HCV inhibitor	HCMV antiviral	Pf growth 96h
CC(C)(C)C(=O)N(Cc1nc2ccccc2c(=O)[nH]1)Cc1cccs1	-6.1	-12.6	-15.9%	4.6%	-23.6	11.7µM*
CCOc1c(OC(C)=O)ccc(/C=C/c2ccc3cccc(OC)c3n2)c1[N+](=O)[O-]	39.8*	36.0*	4.65µM*	10µM*	12.0	-2.8%
CCOC(=O)Cc1csc(NC(=O)c2ccc(Br)s2)n1	32.0*	61.5*	36.1%	/	/	/
O=C(NCCc1ccccc1)c1ccc(Cl)c(S(=O)(=O)N2CCOCC2)c1	24.2*	30.7	?	?	-5.4	10.4µM*
Cc1ccc2c(c1)nnn2C1CCN(S(=O)(=O)c2ccc3ccccc3c2)CC1	-2.1	-3.1	10.4µM*	?	-64.4*	-19.3%
COc1ccc(-c2noc(N3CCC(C(=O)Nc4cccc(OC)c4)CC3)n2)cc1	11.5*	24.6*	?	22.4µM*	-30.4	40.6%
CCNc1nc2c(c(=O)n(Cc3ccccc3)c(=O)n2C)n1Cc1ccccc1	-5.0	-6.9	10.4µM*	1.6%	-28.0	24.1%
COc1ccc(CNC(=O)CCNC(=O)C2CCN(S(=O)(=O)c3ccc(OC)cc3)CC2)cc1	/	/	/	/	9.1	/
CCc1c(C)sc(NC(=O)c2cccs2)c1C(=O)OC(C)C	-0.8	-5.9	16.0%	?	?	13.4%
CSc1nsc(/C=C/Nc2ccc(Cl)cc2)c1C#N	-4.9	-19.9	1.17µM*	?	6.2	1.17µM*
O=C(NCC(c1ccco1)N1CCCC1)c1ccc(Cl)cc1 (stereo not given)	1.1	3.1	/	-23.3%	-26.3	0.928µM*
COc1cc(NC(=NS(=O)(=O)c2ccccc2)c2ccccc2)ncn1	/	/	/	-0.4%	169.7	/
COc1ccc(C(=O)NCC(=O)N/N=C/c2cn[nH]c2-c2ccccc2)cc1	-1.4	29.3	-7.2%	6.3%	?	36.6%
COc1ccc(C(=O)NC(=O)COC(=O)CCS(=O)(=O)c2ccc(C)cc2)cc1	/	/	-1.8%	2.1%	-14.5	34.7%
Cc1c(CN2CCC(C(=O)Nc3cccc(-c4cccc(Cl)c4)c3)CC2)cnn1C	-5.0	-7.0	?	?	?	-5.3%
CC(Oc1ccc2c(-c3ccccc3)cc(=O)oc2c1)C(=O)NCC(O)c1ccccc1 (stereo not given)	1.4	-1.0	-7.0%	8.91µM*	10.1	1.9%
Clc1ccc(CSc2ncn[nH]2)cc1	14.4	45.0	34.4%	-1.9%	-3.4	25.7%
Cc1cc(/C=C2/C(=O)NN(c3ccccc3)C2=O)c(C)n1-c1ccc(O)cc1	17.6	12.6	16.3%	?	-86.1*	22.6%
O=C(NNc1nc2ccccc2o1)c1ccccc1	29.8*	55.5*	261.1%	-1.5%	18.2	62.2%
Cc1ccc(NC(=O)c2ccc(OC(=O)COc3ccc(Cl)c(C)c3)cc2)cc1	48.9*	96.0*	234.7%	-5.7%	77.2	3.6%

Screening data as filed in PubChem BioAssay.
